Bioassay records deposited in PubChem by National Center for Advancing Translational Sciences (NCATS).
Shown are actives, neighbours in structure and some others; about 4.1% of the full set was active somewhere.
AMA1 RON2 block = AMA1-RON2 (P. falciparum) interaction inhibition | AlphaScreen AMA1-biotinylated RON2 peptide binding | Potency, µM (titrated, usually from 58.2 µM), most hits filed as inhibitors | 360,000 tested, 0.2% active | AID 720542; further: nearly all actives have a fitted effect of over 45% in size
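AMA1 (3D7) with his tag at 25 nM final met compounds first, then biotinylated RON2 peptide at 25 nM; detection used donor plus acceptor beads, 10 µg/mL apiece, read by AlphaScreen after 30 min at room temperature.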
FMDV antiviral = antivirals against foot and mouth disease virus; 410,000 tested, 1.2% active; FMDV antiviral cell-based qHTS; Potency, µM (doses to about 57.9 µM), actives largely listed as inhibitors; AID 1159524; calls by dose curve; tested in HEK293T cells; further: read-out not given here; nearly all actives have a fitted effect of over 45% in size
AmpC no deterg = AmpC beta-lactamase inhibition without detergent. P00811. AmpC nitrocefin hydrolysis, absorbance 480 nm, 0.0001% Triton. Potency, µM (doses to about 57.1 µM), hits mostly inhibitors. 330,000 tested, 0.52% active. AID 485341; further: nearly all actives have a fitted effect of over 20% in size
Target sequence (P00811 whole entry, looked up): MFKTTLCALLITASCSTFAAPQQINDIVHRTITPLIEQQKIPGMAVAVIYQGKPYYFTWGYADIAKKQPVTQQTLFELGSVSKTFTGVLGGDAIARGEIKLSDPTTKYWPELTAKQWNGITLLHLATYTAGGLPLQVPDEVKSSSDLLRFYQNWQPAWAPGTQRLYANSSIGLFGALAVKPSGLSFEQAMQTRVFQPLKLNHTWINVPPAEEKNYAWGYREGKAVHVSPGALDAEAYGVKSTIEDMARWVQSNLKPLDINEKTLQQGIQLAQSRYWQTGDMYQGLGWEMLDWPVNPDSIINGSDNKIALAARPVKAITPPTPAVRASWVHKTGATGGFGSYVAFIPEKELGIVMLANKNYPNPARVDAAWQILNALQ
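20 mM phosphate pH 7.0 + 0.01% (detergent screen) or 0.0001% Triton X-100; 5.3 nM AmpC reagent; cpd preinc 15 min RT; nitrocefin (800 uM stock) to start; A480 q20 s × 4 min; Activity was normalised to no-enzyme and no-compound control wells.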
Sm TGR inh = inhibitors of Schistosoma mansoni thioredoxin glutathione reductase; Q962Y6; purified TGR, DTNB reduction, TNB absorbance 405 nm; Potency, µM (doses to about 114 µM), usual class: inhibitors; 360,000 tested, 3% active; AID 485364; further: nearly all actives have a fitted effect of over 60% in size
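Kinetic colorimetric format: TGR-catalysed, NADPH-driven DTNB reduction monitored via TNB absorbance. Enzyme dispensed at 20 nM; compound exposure 15 min at room temperature before reaction start.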
AmpC detergent = blocks E. coli AmpC beta-lactamase in detergent assay. P00811. AmpC hydrolysis of nitrocefin, absorbance 480 nm, 0.01% Triton. Potency, µM (doses to about 114 µM), actives largely listed as inhibitors. 370,000 tested, 0.041% active. AID 485294; further: nearly all actives have a fitted effect of over 25% in size
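AmpC (5.3 nM in the dispensed reagent) in 20 mM phosphate pH 7.0 with 0.01% (detergent screen) or 0.0001% Triton X-100 was preincubated with compounds for 15 min at room temperature. Nitrocefin was then added from an 800 uM solution, and hydrolysis was followed at 480 nm.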
Large screens that a line does not name were inactive. Unless noted, the call rests on the fitted dose curve; in most records, active means well fitted curve in the direction sought with a large enough effect; inconclusive means small, poorly fitted or top-dose-only effect, or another doubt; inactive means no such curve, though single readings can be large; an effect the other way counts as inactive or inconclusive.

Cc1ccc(-c2nc(N/N=C/c3ccncc3)c3ccccc3n2)cc1	FMDV antiviral 1µM
CCCSc1nsc(SCCC)c1C#N	AmpC detergent inconclusive
CC(C)n1c(=NC(=O)c2ccco2)c(C#N)cc2c(=O)n3ccccc3cc21	Sm TGR inh 44.7µM
CCOC(=O)c1cnc2ccc(C(=O)OC)cc2c1NCCCN1CCOCC1	Sm TGR inh inconclusive, AmpC detergent inconclusive
COc1ccccc1C(CCNCc1ccc(N(C)C)cc1)c1ccc(OC(C)C)cc1 (stereo not drawn)	AMA1 RON2 block 8.91µM, FMDV antiviral inconclusive
Cc1ccc(CCNC(=O)c2ccc3c(c2)N(Cc2cccc(Cl)c2)C(=O)c2ccccc2S3(=O)=O)cc1	none (no result: AMA1 RON2 block, AmpC no deterg)
COc1cc(CN2CCCC(n3cc(C(=O)N4CCCC4)nn3)C2)cc(OC)c1 (stereo not drawn)	none (no result: AMA1 RON2 block, AmpC no deterg, Sm TGR inh, AmpC detergent)
COc1ccc(CCNC(=O)c2noc(C(C)C)c2[N+](=O)[O-])cc1OC	Sm TGR inh 35.5µM
CCCCCCCCCCOC(=O)Cn1c(COc2cccc(C)c2)[n+](C)c2ccccc21	FMDV antiviral 20µM, AmpC detergent inconclusive
Cc1c(C(=O)OC2CCC(C)CC2)[nH]c2c1C(=O)CC(c1ccccc1Cl)C2 (stereo not drawn)	none (no result: AMA1 RON2 block, AmpC no deterg)
CC(C)Cn1c(=O)c2ccccc2n2c(CCC(=O)N3CCN(c4ccccc4F)CC3)nnc12	none (no result: AMA1 RON2 block, AmpC no deterg)
CCCCNc1nc2c(c(=O)n(Cc3ccc(Cl)c(Cl)c3)c(=O)n2C)n1C	FMDV antiviral inconclusive (no result: AMA1 RON2 block, AmpC no deterg)
Cc1sc(NC(=S)NC(=O)c2ccco2)c(C#N)c1C	Sm TGR inh 3.98µM
COc1cccc(CNC(=O)Cn2nc(C)c3c(C)n(-c4ccc(C)cc4)nc3c2=O)c1OC	FMDV antiviral inconclusive
O=C(c1ccc(-c2cccc([N+](=O)[O-])c2)o1)N1CCN(c2ccc([N+](=O)[O-])cc2)CC1	FMDV antiviral inconclusive
O=C(Nc1ccc(S(=O)(=O)Nc2ncccn2)cc1)c1ccccc1NS(=O)(=O)c1ccc(F)cc1	none (no result: Sm TGR inh)
Cc1[nH]c2ccccc2c1/C=N/NC(=O)c1ccccc1	none
CCOC(=O)C1=C(O)/C(=C\c2ccc(O)c(OCC)c2)N=C1C	Sm TGR inh 39.8µM
O=C1c2cccc3c([N+](=O)[O-])ccc(c23)C(=O)N1c1nccs1	FMDV antiviral 35µM, Sm TGR inh 1.8µM
CCCCS(=O)(=O)c1oc(-c2cccs2)nc1S(=O)(=O)c1ccc(F)cc1	FMDV antiviral 31.6µM, Sm TGR inh 1.58µM (no result: AMA1 RON2 block, AmpC no deterg)
O=C1c2cccc3c([N+](=O)[O-])ccc(c23)C(=O)N1O	FMDV antiviral inconclusive
Cc1c(C(=O)NCCc2ccc(Cl)cc2)sc2nc3n(c(=O)c12)CCCC3	Sm TGR inh 44.7µM (no result: AMA1 RON2 block, AmpC no deterg)
Cc1ccc(CNC(=O)c2ccc(CS(=O)Cc3ccccc3Cl)o2)cc1 (stereo not drawn)	Sm TGR inh 35µM
COc1ccc(N2CCN(CC(O)COc3ccc(C)cc3C)CC2)cc1 (stereo not drawn)	AMA1 RON2 block 25.1µM
Cc1ccc(C(=O)Oc2oc(-c3ccco3)nc2C=Nc2ccc(Cl)cc2)cc1	Sm TGR inh 2.2µM
O=C(c1nc2ccc(Cl)cn2c1CN1CCC[C@H]1CO)N1CCCCCCC1	Sm TGR inh 45µM
O=C(/C=C/c1ccco1)Nc1ccccc1C(=O)O	Sm TGR inh 18µM
O=C1c2ccncc2C(=O)N1CO	Sm TGR inh 50µM
O=C(Nc1ccc(Br)cc1)c1cccc(N2C(=O)C3C4CCC(C4)C3C2=O)c1 (stereo not drawn)	FMDV antiviral 39.8µM
CCOC(=O)c1c(C)c(C(=O)NCCc2ccc(OC)cc2)c(C)n1C	none (no result: AMA1 RON2 block, AmpC no deterg)
COc1ccc(OC)c(NC(=O)C2=C(C)C(=O)OC23CCCCCC3)c1	none (no result: AMA1 RON2 block, AmpC no deterg)
CCc1nnc(NC(=O)c2nc(Cl)ccc2Cl)s1	none
Cc1ccc(NC(=O)C2CCCN(S(=O)(=O)c3cccc4cccnc34)C2)c(C)c1 (stereo not drawn)	FMDV antiviral inconclusive (no result: AMA1 RON2 block, AmpC no deterg)
COc1ccc(NCc2cc3cc4c(cc3n(CC(=O)Nc3ccc(F)cc3F)c2=O)OCO4)cc1	none (no result: AMA1 RON2 block, AmpC no deterg)
CC(C)/C=C(/C(=O)c1ccc(Cl)cc1Cl)n1cncn1	FMDV antiviral 35.5µM, Sm TGR inh 35.5µM
CN(Cc1ccon1)C(=O)CC1C(=O)NCCN1Cc1ccc(Cl)c(F)c1 (stereo not drawn)	Sm TGR inh 35µM
CCCSc1nnc2n(-c3cccc(C)c3)c(=O)c3c4c(sc3n12)CCCC4	none (no result: AMA1 RON2 block, AmpC no deterg)
Clc1ccc(/C=C/c2nc3ccccc3[nH]2)c(Cl)c1	AmpC no deterg 11µM
CCn1c2ccccc2c2c3ncc4cccn4c3ccc21	Sm TGR inh 28µM
COc1cc(/C=C/C(=O)c2ccc(F)cc2)cc(OC)c1OC	FMDV antiviral 25.1µM (no result: Sm TGR inh)
Cc1cccc(N2CCN(C3(c4ccccc4)C(=O)c4ccccc4C3=O)CC2)c1C	none (no result: AMA1 RON2 block, AmpC no deterg)
O=C1C(=O)N(Cc2ccco2)C(c2cccc(Cl)c2)/C1=C(\O)c1ccc2c(c1)OCCO2 (stereo not drawn)	Sm TGR inh 35µM
O=C(COc1ccc(Cl)cc1)NCC(c1ccco1)S(=O)(=O)c1ccc(F)cc1 (stereo not drawn)	Sm TGR inh 25µM (no result: AMA1 RON2 block, AmpC no deterg)
CCOc1ccc(C2c3c(oc4ccccc4c3=O)C(=O)N2CCCN2CCOCC2)cc1OCC (stereo not drawn)	Sm TGR inh 22µM, AmpC detergent inconclusive
CCN1CCN(CC(=O)c2cc(Cl)ccc2Cl)CC1	Sm TGR inh 18µM
CC(=O)c1ccc(NC(=O)c2ccc(C)c(S(=O)(=O)N3CCOCC3)c2)cc1	FMDV antiviral inconclusive
C=C(C)CSc1nc2sc3c(c2c(=O)n1CCCC)CCCC3	none (no result: AMA1 RON2 block, AmpC no deterg)
